In paper PMC7826789 (International Journal of Molecular Sciences, 2021):

Experiments:
Conditions in all cases: Compound Concentration (nM):1000
PDGFRB = test system: PDGFRB
PDPK1 = test system: PDPK1
PFCDPK1(P.falciparum) = test system: T1, PFCDPK1(P.falciparum)
T1 construct: gene CDPK1

PFPK5(P.falciparum) = test system: T2, PFPK5(P.falciparum)
T2 construct: gene MAL13P1.279

PFTAIRE2 = test system: T3, PFTAIRE2
T3 construct: gene CDK15

PFTK1 = test system: T4, PFTK1
T4 construct: gene CDK14

PHKG1 = test system: PHKG1
PHKG2 = test system: PHKG2
PIK3C2B = test system: PIK3C2B
PIK3C2G = test system: PIK3C2G
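Also: KINOMEscan scanMAX binding as percent activity remaining versus control; lower means stronger binding.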

Compound | Percent Control (PDGFRB) [%] | Percent Control (PDPK1) [%] | Percent Control (PFCDPK1(P.falciparum)) [%] | Percent Control (PFPK5(P.falciparum)) [%] | Percent Control (PFTAIRE2) [%] | Percent Control (PFTK1) [%] | Percent Control (PHKG1) [%] | Percent Control (PHKG2) [%] | Percent Control (PIK3C2B) [%] | Percent Control (PIK3C2G) [%]
COc1cc2ncn(-c3cc(O[C@H](C)c4ccccc4Cl)c(C(N)=O)s3)c2cc1OC [GSK237701A] | 12 | 90 | 75 | 57 | 60 | 100 | 100 | 79 | 12 | 78
COc1ccc2[nH]c3c4[nH]c5ccc(OC)cc5c4c4c(c3c2c1)C(=O)NC4=O [GW296115X] | 0.1 | 25 | 29 | 82 | 91 | 85 | 12 | 52 | 94 | 76
Nc1ncnc2occ(-c3ccc(NC(=O)Nc4cc(C(F)(F)F)ccc4F)cc3)c12 [GW770249X] | 0 | 57 | 83 | 100 | 46 | 18 | 100 | 100 | 100 | 88
CC1=C(C(=O)Nc2ccc3[nH]ncc3c2)C(c2ccc(Cl)c(Cl)c2)CC(=O)N1 (centres unmarked) [GSK299115A] | 99 | 100 | 87 | 71 | 66 | 49 | 100 | 84 | 84 | 77
CN1CCN(C(=O)c2ccc(NC(=O)Nc3ccc(N(C)c4ccnc(Nc5ccc(CS(C)(=O)=O)cc5)n4)cc3)cc2)CC1.Cl [GW830263A] | 0 | 68 | 71 | 95 | 100 | 81 | 100 | 100 | 100 | 100
CC(C)COC(=O)c1ccc2c(c1)/C(=C/Nc1ccc(S(N)(=O)=O)cc1)C(=O)N2 [GW416981X] | 57 | 55 | 71 | 100 | 75 | 89 | 100 | 54 | 100 | 97
O=C1Nc2ccc(C(=O)c3ccco3)cc2C1=Cc1cc(Cl)c(O)c(Cl)c1 [GW406108X] | 88 | 97 | 9.5 | 93 | 100 | 89 | 100 | 70 | 12 | 39
NS(=O)(=O)c1ccc(N/N=C2\C(=O)Nc3ccc(C(=O)NCc4ccncc4)cc32)cc1 [GW300657X] | 74 | 65 | 85 | 57 | 49 | 73 | 100 | 70 | 100 | 86
COc1ccc2c(-c3ccnc(Nc4cccc(OC(F)(F)F)c4)n3)cnn2n1 [GW810372X] | 100 | 100 | 81 | 100 | 100 | 100 | 100 | 100 | 100 | 74
Cl.O=C(O[C@H]1CN[C@H](C#Cc2cc3ncnc(Nc4ccc5c(cnn5Cc5ccccc5)c4)c3s2)C1)N1CCOCC1 [GSK200398A] | 100 | 89 | 88 | 100 | 91 | 100 | 96 | 98 | 88 | 84
COc1ccccc1-c1cc(/C=C2\C(=O)Nc3ncc(Br)cc32)cc(Br)c1O [GW442130X] | 72 | 89 | 100 | 100 | 100 | 100 | 100 | 100 | 59 | 87
CCc1ccc(Oc2nccc(-c3c(-c4ccc(F)cc4)ncn3C3CCNCC3)n2)cc1 [SB-242719] | 81 | 86 | 66 | 87 | 93 | 86 | 90 | 72 | 100 | 93
COC(=O)Nc1nc2ccc(Oc3ccc(NC(=O)Nc4cc(C(F)(F)F)ccc4F)cc3)cc2s1.Cl [GW693917A] | 0.1 | 95 | 77 | 77 | 27 | 56 | 100 | 90 | 100 | 87
COc1cccc(-c2c[nH]c3c(N/N=C/c4ccncc4)ncnc23)c1 [GW814408X] | 5.5 | 78 | 5.2 | 97 | 78 | 95 | 100 | 100 | 100 | 92
Cc1cc(O)cc(C)c1/C=C/c1cncc(C(N)=O)c1 [GW435821X] | 0.5 | 96 | 75 | 100 | 100 | 100 | 100 | 100 | 97 | 85
COc1ccc(COc2ccc(Cc3cnc(N)nc3N)cc2OC)cc1 [GW632580X] | 92 | 100 | 70 | 71 | 80 | 74 | 100 | 96 | 86 | 100
C[C@@H](Oc1cc(-n2cnc3ccc(OC4CCN(C)CC4)cc32)sc1C(N)=O)c1ccccc1Cl [GSK579289A] | 12 | 100 | 74 | 76 | 74 | 95 | 86 | 81 | 32 | 78
O=C(Nc1n[nH]c2nc(-c3ccc(O)cc3)c(Br)cc12)C1CC1 [SB-725317] | 3.4 | 100 | 32 | 100 | 92 | 84 | 100 | 100 | 100 | 100
COc1ccc2cc(-c3c(-c4ccncc4)nc(-c4ccc(S(C)(=O)=O)cc4C)n3C)ccc2c1 [SB-633825] | 70 | 100 | 61 | 77 | 45 | 80 | 100 | 84 | 76 | 81
CCS(=O)(=O)c1ccc(OC)c(Nc2ncc(-c3cccc(OC)c3)o2)c1 [GW580509X] | 9.7 | 100 | 7.8 | 100 | 100 | 100 | 100 | 100 | 100 | 97
CC1=C(C(=O)Nc2ccc3[nH]ncc3c2)C(c2ccc3ccccc3c2)CC(=O)N1 (centres unmarked) [GSK270822A] | 74 | 100 | 66 | 70 | 60 | 64 | 100 | 100 | 92 | 79
COc1cc(C)c(N(C)C(=O)CN(C)C)cc1Nc1nc(Nc2cccc(F)c2C(N)=O)c2cc[nH]c2n1 [GSK2219385] | 100 | 97 | 100 | 76 | 79 | 100 | 100 | 83 | 100 | 92
NS(=O)(=O)c1ccc(N/N=C2\C(=O)Nc3ccc(Cl)cc32)cc1 [GW280670X] | 29 | 100 | 81 | 100 | 100 | 100 | 100 | 100 | 100 | 88
Cl.c1ccc(Cc2nc3ccc(Nc4ncnc5ccccc45)cc3[nH]2)cc1 [GR269666A] | 100 | 100 | 83 | 100 | 100 | 100 | 100 | 97 | 100 | 89
Cl.O=C(Nc1ccc(Oc2ccc3[nH]c(NC(=O)c4ccco4)nc3c2)cc1)Nc1cc(C(F)(F)F)ccc1F [GW683134A] | 0.3 | 67 | 84 | 100 | 87 | 100 | 100 | 95 | 100 | 83
Cl.O=C(Nc1ccc(Oc2ccc3[nH]c(NC(=O)c4ccccc4)nc3c2)cc1)Nc1cc(C(F)(F)F)ccc1F [GW709042A] | 1.2 | 100 | 100 | 100 | 100 | 97 | 100 | 100 | 100 | 97
CCn1c(-c2nonc2N)nc2c(C#CC(C)(C)O)nc(OCCNC)cc21.Cl [GSK949675] | 100 | 79 | 100 | 100 | 100 | 100 | 100 | 100 | 82 | 100
COc1cc(C=NNc2ncnc3c2cnn3-c2ccccc2)ccc1O [GW513184X] | 40 | 100 | 100 | 100 | 100 | 91 | 100 | 100 | 71 | 100
CN(C)c1cc2c(Nc3ccc4c(cnn4Cc4ccccc4)c3)ncnc2cn1 [GW282974X] | 98 | 100 | 32 | 94 | 79 | 100 | 91 | 83 | 35 | 89
